# Source: PubChem BioAssay (National Center for Advancing Translational Sciences (NCATS))
# nsP2pro inh: CHIKV nsP2 protease inhibition, primary qHTS; AID 1964107; 1.1% of 31,000 active; Q8JUX6; Potency, µM (highest dose often 24.9 µM), inactives show at the top dose activity change, negative = inhibition, actives largely listed as inhibitors; FRET peptide cleavage, nsP2pro, fluorescence 1 h; note: nearly all actives have a fitted effect of over 60% in size
#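 Enzyme 150 nM, substrate 2.5 uM (both final); Tris-HCl 10 mM pH 8.0 + 0.01% Tween 20; cpd up to 25 uM, 7 pts; 15 min preinc., 1 h RT; fluorescence ex 525/em 598.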
# CHIKV nsP2 cell: inhibits CHIKV nsP2 protease in cells | shares compounds with nsP2pro inh | cell-based CHIKV nsP2 protease reporter assay | Potency, µM (titrated, usually from 51.1 µM), without a hit: at the top dose activity change, negative = inhibition, most hits filed as inhibitors | 10% of 450 active | AID 1964100; note: nearly all actives have a fitted effect of over 70% in size
# Target sequence (Q8JUX6 220-798 limits assumed): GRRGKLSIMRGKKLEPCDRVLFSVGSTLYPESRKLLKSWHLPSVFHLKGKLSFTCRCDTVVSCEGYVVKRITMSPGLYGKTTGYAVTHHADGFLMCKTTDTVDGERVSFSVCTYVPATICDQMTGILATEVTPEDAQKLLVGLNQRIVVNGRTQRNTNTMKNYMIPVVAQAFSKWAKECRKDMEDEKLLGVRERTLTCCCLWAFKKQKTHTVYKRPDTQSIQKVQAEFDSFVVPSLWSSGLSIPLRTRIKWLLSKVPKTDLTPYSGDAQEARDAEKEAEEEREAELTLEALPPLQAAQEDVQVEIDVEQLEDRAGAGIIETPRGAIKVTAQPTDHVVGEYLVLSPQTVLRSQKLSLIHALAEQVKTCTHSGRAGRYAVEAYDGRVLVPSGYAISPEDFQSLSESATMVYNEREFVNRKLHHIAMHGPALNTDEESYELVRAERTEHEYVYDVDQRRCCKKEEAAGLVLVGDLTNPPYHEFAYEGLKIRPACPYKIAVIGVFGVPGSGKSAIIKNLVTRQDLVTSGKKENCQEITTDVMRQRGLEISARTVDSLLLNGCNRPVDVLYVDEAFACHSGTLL
# CHIKV NSP2 FL: inhibits full-length CHIKV NSP2 enzyme; shares compounds with nsP2pro inh; Full-length CHIKV NSP2 protease enzymatic counterscreen; Potency, µM (series often up to 50.7 µM), for inactives: at the top dose activity change, negative = inhibition, most hits filed as inhibitors; 39% of 410 active; note: nearly all actives have a fitted effect of over 65% in size
# Furin counter: human furin inhibition, counterscreen for nsP2pro inhibitors | shares compounds with nsP2pro inh | 6% of 410 active | AID 1964102 | Recombinant human furin enzymatic counterscreen, fluorogenic substrate | Potency, µM (series often up to 50.6 µM), for inactives: at the top dose activity change, negative = inhibition, actives largely listed as inhibitors
# NS23 peptide cs: selectivity test for CHIKV nsP2 protease inhibitors: endogenous NS2/3 peptide | 34% of 410 active | shares compounds with nsP2pro inh | Potency, µM (top dose mostly 51 µM), for inactives: top-dose activity change, negative = inhibition, actives largely listed as inhibitors | AID 1964103 | Purified CHIKV nsP2 protease, endogenous NS2/3 peptide cleavage; note: nearly all actives have a fitted effect of over 55% in size
# Papain cs: inhibits papain in a CHIKV nsP2 protease selectivity counterscreen; 5% of 410 active; AID 1964104; shares compounds with nsP2pro inh; purified papain protease activity, enzymatic inhibition; Potency, µM (doses to about 51 µM), for inactives: at the highest dose activity change, negative = inhibition, most hits filed as inhibitors
# nsP2pro conf qHTS: CHIKV nsP2 protease inhibition, confirmatory qHTS; shares compounds with nsP2pro inh; 43% of 410 active; Potency, µM (top dose mostly 25.5 µM), without a hit: top-dose activity change, negative = inhibition, usual class: inhibitors; AID 1964105; CHIKV nsP2 protease enzymatic activity, qHTS; note: nearly all actives have a fitted effect of over 75% in size
# HCV NS3 counter: inhibits HCV NS3/4A protease in an nsP2pro selectivity counterscreen; 20% of 410 active; shares compounds with nsP2pro inh; HCV NS3/4A protease biochemical counterscreen; AID 1964106; Potency, µM (titrated, usually from 50.9 µM), hits mostly inhibitors; note: nearly all actives have a fitted effect of over 55% in size
# * hit, by the source's call; i = inactive; ? = inconclusive; · = no result given; [ ] = dose if it differs, or a comment. This is one part of a sample in which hits are shown more often than they occur. Calls come from the whole dose curve. % is set by controls: 0 for no effect and ±100 for the full control effect; potency is the fitted concentration of half-maximal effect.
SMILES,nsP2pro inh,CHIKV nsP2 cell,CHIKV NSP2 FL,Furin counter,NS23 peptide cs,Papain cs,nsP2pro conf qHTS,HCV NS3 counter
CC(=O)Nc1ccc(S(=O)(=O)N2CCCN(S(=O)(=O)c3ccc4c(c3)OCCO4)CC2)cc1,i,·,·,·,·,·,·,·
CSc1nc(=O)c2c(n1C)NC(=O)CC2c1cc(F)cc(F)c1 (centres undefined),0%,·,·,·,·,·,·,·
COc1cccc(-c2nnnn2[C@H]2CO[C@H]3[C@@H]2OC[C@@H]3NC(=O)C2CCCCC2)c1,19%[39.2 µM],·,·,·,·,·,·,·
CCNC(=O)N[C@@H]1C=C[C@@H](c2c(C)nn(-c3ccc(OC)cc3)c2C)C1,0%[39.2 µM],·,·,·,·,·,·,·
O=c1ccc2cc(O[C@@H]3O[C@H](CO)[C@H](O)[C@H](O)[C@H]3O)c(O)cc2o1,1%,·,·,·,·,·,·,·
CS(=O)(=O)c1ccc(-c2nnc(/C=C/c3nnc(-c4ccc(C#N)cc4)o3)n2-c2ccccc2Cl)nc1,-2%,·,·,·,·,·,·,·
CCOc1ccc(CNC(=O)COc2cc(=O)n(C)c3ccccc23)cc1,?,2%,·,·,·,·,·,·
Cc1c(C(=O)Nc2ccc(N3CCC(N4CCOCC4)CC3)c(C#N)c2)cnn1-c1ccc(Cl)cc1,-28%,·,·,·,·,·,·,·
CCOc1ccc(CCNC(=O)c2cc3c(s2)CCC3)cc1OCC,-5%,·,·,·,·,·,·,·
CCc1cc(CN(C)C(=O)C(c2ccc(C)cc2)N(C)C)on1 (centres undefined),i,·,·,·,·,·,·,·
Cc1ccsc1CN(C)c1ncnc2ccc(-c3ccoc3)cc12,-22%,·,·,·,·,·,·,·
COc1cccc(Nc2cn(C)c(=O)n3cc(COc4ccccc4)nc23)c1,-31%[39.2 µM],·,·,·,·,·,·,·
Cc1oc2ccn(Cc3cccc(F)c3)c(=O)c2c1C(=O)NC1CCCC1,i,·,·,·,·,·,·,·
CCN1CCN(C(=O)c2cc(-c3ccccc3OC)c3nncn3n2)CC1,-4%[39.2 µM],·,·,·,·,·,·,·
CCOC(=O)c1c(C)[nH]c(CCC(=O)Nc2ccccc2C(F)(F)F)c1C,-24%,·,·,·,·,·,·,·
COc1ccc(C(=O)Nc2nc(-c3ccccc3)cs2)cc1NS(=O)(=O)c1ccc(C)cc1,1%,·,·,·,·,·,·,·
O=C(Nc1ccccc1)NC1CCN(CCn2nc3n(c2=O)CCCC3)C1 (centres undefined),i,·,·,·,·,·,·,·
Cc1cc2ncc(C(=O)NCc3ccccc3Cl)cn2n1,-1%[39.2 µM],·,·,·,·,·,·,·
CN(C)C(=S)SC(=S)N(C)C,8.8µM*,-1%,29µM*,4%,-26%,-17%,7.1µM*,?
C/C=C(\C)C(=O)O[C@H]1[C@@H](O[C@]2(COC(=O)CC(C)C)O[C@H](COC(=O)C(C)C)[C@@H](OC(C)=O)[C@@H]2O)O[C@H](COC(C)=O)[C@@H](O)[C@@H]1O,15%[10 µM],·,·,·,·,·,·,·
COC(=O)c1cc(CN2CCN(C(=N)N)CC2)cc(C(=O)N2CCN(C(=O)c3ccc(C(=N)N)cc3)CC2)c1,?,-4%,15µM*,9.2µM*,?,?,?,i
NCCC(=O)N1CCC2(CC1)CN(C(=O)c1ccc(Cl)cc1)CCO2,7.9µM*,-11%,12µM*,11%,18µM*,-2%,9µM*,2.9µM*
C1=C(c2cnc[nH]2)c2ccsc2CC1,?,5%,85%,?,-12%,-1%,40%,i
CC(=O)N1CCc2cc(-c3nc(NC(=O)Cc4ccc5c(c4)OCO5)sc3C)ccc21,i,·,·,·,·,·,·,·
COC(=O)C(Cc1ccc(OCCn2c(=O)sc3cc(C(=O)c4ccccc4)ccc32)cc1)C(=O)OC,-7%,·,·,·,·,·,·,·
SMILES,nsP2pro inh,CHIKV nsP2 cell,CHIKV NSP2 FL,Furin counter,NS23 peptide cs,Papain cs,nsP2pro conf qHTS,HCV NS3 counter
CN(C)CCc1c[nH]c2ccc(C[C@H]3COC(=O)N3)cc12,?,1%,56%,0%,-10%,-1%,?,i
CCn1c(-c2nonc2N)nc2c(C#CC(C)(C)O)ncc(OCC3CCCNC3)c21 (centres undefined),42%,·,·,·,·,·,·,·
O=C(Nc1ccc(Cl)c([N+](=O)[O-])c1)Nc1cccc(-c2ccncc2)n1,0%,·,·,·,·,·,·,·
CCn1c2c(c(=O)n1Cc1ccccc1)CCN(C(=O)c1ccc(Oc3ccccc3)cc1)C2,5%,·,·,·,·,·,·,·
Cc1cc(Nc2ccccc2C(=O)O)ccc1Cl,3.5µM*,-5%,13µM*,-10%,?,?,2µM*,i
COc1ccc(C(=O)N[C@H]2CO[C@H]3[C@@H]2OC[C@@H]3Nc2nccc(-c3ccccc3OC)n2)cc1,-2%,·,·,·,·,·,·,·
COCC1(CNC(=O)c2cnccn2)C[C@@H](O)[C@@H](O)C1 (some centres undefined),i,·,·,·,·,·,·,·
Cc1ccccc1OC1=NS(=O)(=O)c2ccccc21,i,·,·,·,·,·,·,·
Brc1ccc(CN2CCc3nc(N4CCN(c5ncccn5)CC4)ncc3C2)cc1,33%,·,·,·,·,·,·,·
CNc1nc2c(s1)C(c1ccccc1F)CC(=O)N2 (centres undefined),1.6µM*,8%,3.3µM*,-9%,4.6µM*,14%,2.8µM*,?
CCOC(=O)[C@H](CCc1ccccc1)N[C@@H](C)C(=O)N1CCC[C@H]1C(=O)O,3%,·,·,·,·,·,·,·
CCOc1ccc(NC(=O)CN2CCN(S(=O)(=O)c3ccc(OC)cc3)CC2)cc1,-29%,·,·,·,·,·,·,·
Cc1cc(C(=O)N2CC(F)(F)C[C@H]2c2nnc(C)o2)no1,-6%,·,·,·,·,·,·,·
Oc1ccc2c(-c3c(-c4ccccn4)nn4c3CCC4)ccnc2c1,20%,·,·,·,·,·,·,·
OCCN1C[C@H](O)[C@@H](O)[C@H](O)[C@H]1CO,-8%,·,·,·,·,·,·,·
COc1ccc(C(=O)N2CCCC(c3nc(-c4ccccc4)no3)CCNC(=O)CC2)cn1 (centres undefined),5%,·,·,·,·,·,·,·
O=C(Nc1ccc(N2CCN(c3ccc(F)cc3)CC2)c(C(=O)O)c1)c1cccs1,?,36%,5.2µM*,-17%,13µM*,-3%,8µM*,4.1µM*
COc1ccc(-n2ncc3c2CCCC3NC(=O)c2ccc3ncccc3c2)cc1 (centres undefined),?,21µM*,?,-4%,-14%,-9%,6%,?
